Source: PubChem BioAssay (National Center for Advancing Translational Sciences (NCATS))
Compounds with a hit are over-represented: about 18% of the library has one in this group of screens.
DT40 TDP1 CPT = qHTS for Inhibitors of human tyrosyl-DNA phosphodiesterase 1 (TDP1): qHTS in cells in presence of CPT; actives 12% (n = 420,000); Potency, µM (series often up to 46.2 µM), inactives show top-dose activity change, negative = growth inhibition, hits mostly inhibitors; chicken DT40 Tdp1-/-;hTDP1 cells + 20 nM CPT, ATP luminescence, 48 h; also: nearly all actives have a fitted effect of over 55% in size
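Chicken DT40 Tdp1-/- cells complemented with human TDP1, 400 cells/well, exposed to compounds plus 20 nM camptothecin for at least 48 h at 37 C; viability read as ATP content by CellTiter-Glo luminescence.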
DT40 TDP1 no CPT = qHTS for Inhibitors of human tyrosyl-DNA phosphodiesterase 1 (TDP1): qHTS in cells in absence of CPT; DT40 Tdp1-/- hTDP1 cells, no CPT, ATP luminescence, 48 h; actives 15% (n = 420,000); Potency, µM (doses to about 46.2 µM), for the others: at the top dose activity change, negative = growth inhibition, most hits filed as inhibitors; AID 686978, 2013; also: nearly all actives have a fitted effect of over 55% in size
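Cells were dispensed at 400 per well, compounds added by pin tool, plates incubated ≥48 hr at 37 °C, then CellTiter-Glo added for 30 min at room temperature before luminescence reading. Line: DT40 Tdp1-/- complemented with hTDP1; camptothecin omitted.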
GCN5L2 inh = qHTS Assay for Inhibitors of GCN5L2 | Potency, µM (highest dose often 58.9 µM), for inactives: at the highest dose activity change, negative = inhibition, usual class: inhibitors | Histone acetyltransferase KAT2A (Homo sapiens), Q92830 | actives 0.21% (n = 390,000) | GCN5L2 HAT assay, ThioGlo1 CoA-SH fluorescence
Target sequence (Q92830 whole entry, looked up): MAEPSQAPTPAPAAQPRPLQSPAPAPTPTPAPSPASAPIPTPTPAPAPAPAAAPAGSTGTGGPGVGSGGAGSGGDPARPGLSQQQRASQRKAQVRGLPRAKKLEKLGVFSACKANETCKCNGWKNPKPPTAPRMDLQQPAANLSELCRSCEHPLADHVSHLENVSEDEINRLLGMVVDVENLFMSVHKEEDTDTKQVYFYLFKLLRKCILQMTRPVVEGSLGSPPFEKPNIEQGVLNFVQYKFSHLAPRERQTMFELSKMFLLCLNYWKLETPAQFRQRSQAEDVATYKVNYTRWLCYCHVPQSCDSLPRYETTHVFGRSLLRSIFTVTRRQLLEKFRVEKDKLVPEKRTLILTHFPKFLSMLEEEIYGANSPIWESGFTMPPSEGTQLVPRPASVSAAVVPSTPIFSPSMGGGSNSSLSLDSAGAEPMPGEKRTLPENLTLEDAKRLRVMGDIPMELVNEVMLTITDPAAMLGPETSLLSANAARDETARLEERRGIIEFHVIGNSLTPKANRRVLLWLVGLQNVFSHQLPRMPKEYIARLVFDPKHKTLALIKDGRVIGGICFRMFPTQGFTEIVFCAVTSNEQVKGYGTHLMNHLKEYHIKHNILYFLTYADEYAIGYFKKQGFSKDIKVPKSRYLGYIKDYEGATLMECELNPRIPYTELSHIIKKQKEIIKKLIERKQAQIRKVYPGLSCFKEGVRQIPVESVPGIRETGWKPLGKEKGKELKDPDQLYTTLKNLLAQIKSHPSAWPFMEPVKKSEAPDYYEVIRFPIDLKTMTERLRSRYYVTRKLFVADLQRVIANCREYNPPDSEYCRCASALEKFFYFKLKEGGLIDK
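Enzyme at 20nM final was mixed with library compounds for 15 min at room temperature. Peptide H3(1-25) at 75uM, acetyl-CoA at 70uM and ThioGlo1 at 50uM were then added. Plates were read immediately and after 20 min (Ex340nm/Em540nm).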
TDP1 block = qHTS Assay for Inhibitors of Tyrosyl-DNA Phosphodiesterase (TDP1) | Tyrosyl-DNA phosphodiesterase 1 (Homo sapiens), Q9NUW8 | recombinant TDP1, AlphaScreen DNA substrate cleavage | Potency, µM (highest dose often 130 µM), for the others: top-dose activity change, negative = inhibition, usual class: inhibitors | actives 0.28% (n = 350,000); also: nearly all actives have a fitted effect of over 40% in size
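Here, a 5' biotin and 3' phosphotyrosine-FITC DNA oligonucleotide reports Tdp1 activity: intact substrate bridges AlphaScreen beads, while cleavage leaves a 3' phosphate and drops signal. All incubations at room temperature.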
PLK1 PBD block = qHTS for Inhibitors of PLK1-PDB (polo-like kinase 1 - polo-box domain): Primary Screen; Serine/threonine-protein kinase PLK1 (Homo sapiens), P53350; Plk1 PBD binding of FITC phosphopeptide, fluorescence polarization; Potency, µM, for inactives: max response, negative = inhibition, usual class: inhibitors; actives 2.8% (n = 360,000); AID 720504, 2013; also: series mostly up to about 57 µM; nearly all actives have a fitted effect of over 65% in size
VDR inh = Inhibitors of the vitamin D receptor (VDR): qHTS; Vitamin D3 receptor (Homo sapiens), P11473; VDR-SRC2-3 peptide fluorescence polarization, 2 h; Potency, µM, for inactives: max response, negative = inhibition, hits mostly inhibitors; actives 0.93% (n = 400,000)
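FP read-out; VDR + SRC2-3 coactivator peptide; 23 nl compound by pintool; 2 h RT incubation; reagents held at 4 deg C, protected from light.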
Active calls of the source: *; ? = inconclusive; nt = not tested or not shown; [ ] = another dose, or the depositor's remark. Calls follow the shape of the dose curve; as a rule, active = well fitted curve in the direction sought with a large enough effect; inconclusive = small, poorly fitted or top-dose-only effect, or another doubt; inactive = no such curve, though single readings can be large; an effect the other way counts as inactive or inconclusive. % is scaled to controls: 0 for no effect and ±100 for the full control effect; potency is read from the fitted curve at half-maximal effect.

SMILES | DT40 TDP1 CPT | DT40 TDP1 no CPT | GCN5L2 inh | TDP1 block | PLK1 PBD block | VDR inh
COc1ccc(C(C(=O)NCc2ccccc2)n2c(=O)c(-c3ccco3)nc3ccccc32)cc1 (stereo unspecified) | ? | ? | nt | nt | -18% | nt
Cc1ccc(C(c2sc3nc(-c4ccco4)nn3c2O)N2CCCCC2)cc1 (stereo unspecified) | 5% | -3% | 2% | 5% | nt | -2%
CC(C)(Oc1ccc(Cl)cc1)C(=O)NCC(c1ccco1)N1CCCCC1 (stereo unspecified) | 21µM* | 18µM* | -6% | 1% | -9% | -16%
COc1ccc(CNC(=O)c2sc3nc[nH]c(=O)c3c2C)cc1 | 2% | -15% | 5% | 4% | nt | 18%
Cc1ccc2c(C)c(C(=O)N3CCN(c4cnccn4)CC3)oc2c1C | ? | 18µM* | -5% | 8% | 1% | -10%
CCOc1ccccc1N1CCN(S(=O)(=O)c2ccc(C3CCCCC3)cc2)CC1 | -25% | ? | 0% | 0% | nt | -14%
C=CCn1c(SCc2csc(-c3ccc(C)cc3)n2)nnc1-c1ccccc1OC | 12µM* | 18µM* | -3% | 5% | -4% | 2%
COc1cc(C(=O)O/N=C(\N)c2ccccn2)cc(OC)c1OC | ? | ? | -1% | nt | -5% | 12%
CCC(CO)NCc1ccc(OCC(O)c2ccccc2)c(OC)c1 (stereo unspecified) | 6% | 13% | -4% | -3% | 1% | -12%
Cc1nnc(SCC(=O)Nc2cc(S(=O)(=O)N3CCOCC3)ccc2C)s1 | -19% | -10% | -5% | -14% | -6% | 3%
O=C(c1ccc(N2CCN(S(=O)(=O)c3ccccc3)CC2)c([N+](=O)[O-])c1)N1CCOCC1 | ? | 21µM* | -3% | -1% | -5% | -6%
COc1ccc(/C=C2\SC(=Nc3ccccc3OC)NC2=O)cc1 | 23µM* | ? | -1% | 7% | -21% | 22%
CNC(C)C#Cc1c(-c2cc(OC)c(OC)c(OC)c2)noc1C (stereo unspecified) | ? | 16µM* | -10% | nt | 0% | -2%
CCOC(=O)c1ccc2nc(CCC(=O)N[C@H](C(=O)OC)C(C)C)c(=O)n(CC)c2c1 | 1% | 6% | -3% | 9% | 7% | 22%
CCOC(=O)c1n[nH]n(-c2cc(Cl)cc(Cl)c2)c1=O | 1% | -4% | -4% | 0% | -4% | 0%
COc1ccc(Cc2c(C)nc(N)nc2Cl)cc1 | ? | -8% | 0% | 3% | -21% | 29%
c1ccc2sc(Sc3ncnc4sccc34)nc2c1 | 5.8µM* | 2.9µM* | -4% | 5% | -7% | -7%
Cc1ccc(C)c(NC(=O)Nc2csc3c2CCCC3)c1 | ? | ? | 0% | -1% | nt | -4%
CCC(CC)=NNc1ccc(S(N)(=O)=O)cc1[N+](=O)[O-] | -6% | -2% | 0% | 5% | -14% | -15%
ClN=C1C=CC=CC1=NCl | 16µM* | ? | nt | nt | 11µM* | nt
COc1ccc(NC(=O)N2CCOCC2)cc1OC | 6% | 3% | -2% | 1% | 1% | 0%
